Source: PubChem
Cruzain Triton: cruzain (T. cruzi) inhibition with detergent; P25779; purified cruzain, Z-FR-AMC fluorescence, 0.01% Triton; Potency, µM, for inactives: max response, negative = inhibition, actives largely listed as inhibitors; 200,000 compounds, 0.43% hits;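 note: plate controls were neutral wells for no effect and buffer without enzyme for full effect; nearly all actives have a fitted effect of over 40% in size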
Target sequence (P25779 123-467 limits assumed): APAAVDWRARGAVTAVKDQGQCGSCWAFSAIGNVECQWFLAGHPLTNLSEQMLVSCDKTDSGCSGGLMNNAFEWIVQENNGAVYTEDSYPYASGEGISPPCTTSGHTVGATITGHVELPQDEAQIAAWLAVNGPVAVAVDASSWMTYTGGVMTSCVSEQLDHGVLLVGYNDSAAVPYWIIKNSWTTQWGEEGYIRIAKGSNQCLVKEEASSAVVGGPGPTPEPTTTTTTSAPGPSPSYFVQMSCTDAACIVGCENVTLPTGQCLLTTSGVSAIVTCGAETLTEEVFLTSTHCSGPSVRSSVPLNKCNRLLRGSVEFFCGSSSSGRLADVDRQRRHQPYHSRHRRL
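Cruzain (1.5 nM) preincubated 15 min at RT with compound in 100 mM sodium acetate pH 5.5, 5 mM DTT, 0.01% Triton X-100. Reaction started with 2 uM Z-FR-AMC; AMC fluorescence (ex 360/em 450 nm) change over 60 s gave rate.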
Cruzain noTriton: inhibitors of Trypanosoma cruzi cruzain without detergent. P25779. purified cruzain, Z-FR-AMC fluorescence, no detergent. Potency, µM, for the others: max response, negative = inhibition, actives largely listed as inhibitors. 200,000 compounds, 2.3% hits. AID 1476;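 note: plate controls were enzyme without inhibitor for no effect and buffer without enzyme for full effect; nearly all actives have a fitted effect of over 40% in size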
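Detergent-free condition (0.00005% Triton X-100) in acetate buffer pH 5.5 with DTT. 1.5 nM enzyme and compound were pre-mixed 15 min, then 2 uM Z-FR-AMC substrate added; reaction progress from fluorescence change between first and third reads (60 s).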
* hit, by the source's call; ? = inconclusive. Hits are enriched below; roughly 2.6% of the tested compounds scored in any of these assays. Calls come from the whole dose curve; as a rule, active = well fitted curve in the direction sought with a large enough effect; inconclusive = small, poorly fitted or top-dose-only effect, or another doubt; inactive = no such curve, though single readings can be large; an effect the other way counts as inactive or inconclusive. Potency is the fitted concentration of half-maximal effect.

SMILES	Cruzain Triton	Cruzain noTriton
COc1ccc(CN=Cc2[nH]c3ccc(Br)c(Cl)c3c2O)cc1	-15%	25µM*
C=CCOC(=O)N[C@@H](c1ccccc1)[C@@H](C)[N+](=O)[O-]	4%	-7%
O=C(O)[C@H](C1NCCS1)N1C(=O)c2ccccc2C1=O (stereo partly specified)	0%	8%
COc1ccc(OC)c(NC(=O)Cc2c(C)n(C(=O)c3ccc(Cl)cc3)c3ccc(OC)cc23)c1	1%	-5%
COc1ccc(Cn2nnnc2C(c2cccs2)N2CCN(c3ccccc3)CC2)cc1 (stereo unspecified)	0%	9%
O=c1[nH]c(/C(Cl)=C/c2c(F)cccc2Cl)nc2cc(Cl)ccc12	-4%	?
O=C(O)c1nc(-c2ccccc2)n(-c2ccc(Cl)cc2)n1	6%	-5%
ClC1=C(Cl)C2(Cl)C3C4CC(C5OC45)C3C1(Cl)C2(Cl)Cl (stereo unspecified)	-2%	1.6µM*
O=C(Oc1ccc(N(Cc2cccs2)C2=NS(=O)(=O)c3ccccc32)cc1)c1ccccc1	2%	?
O=c1c2ccccc2nnn1CSc1nnc(-c2cccs2)n1Cc1ccccc1	-2%	-12%
COCCN(C(=O)CNC(=O)c1ccco1)C(C(=O)NC1CCCC1)c1cccs1 (stereo unspecified)	1%	-10%
COc1ccc(NC(=O)C2(c3ccc(NC(=O)c4ccc(OC)c(OC)c4)cc3)CCCC2)cc1	2%	2%
Cc1cc(C)c2c(c1)/C(=N/NC(=S)Nc1ccc(F)cc1)CCC2	-9%	16µM*
CCOC(=O)c1c(C)[nH]c(C(=O)COC(=O)CCC2CCCC2)c1C	8%	16µM*
CC1=NN(C(N)=S)C(=O)C1N=Nc1c(C)cc(C)cc1C (stereo unspecified)	-27%	13µM*
O=C(Cn1c(=O)n(Cc2nc(-c3ccccc3)no2)c(=O)c2cc3c(cc21)OCO3)Nc1ccc(Cl)cc1	-4%	10µM*
CN(C)c1ccc(N=Cc2nc(-c3ccccc3)oc2OC(=O)c2ccccc2)cc1	-14%	?
CCn1cc(/C=N/NC(=O)c2cc3c(ccc4ccccc43)o2)c2ccccc21	-2%	7.9µM*
Cc1ccc(Oc2ccccc2/C=C2\SC(=O)N(C)C2=O)cc1	-3%	-18%
COc1ccc(CN=CC2=C(O)CNC2=O)cc1	8%	-2%
CC1(C)CCC(=O)N[C@H]1CC(=O)C[C@H]1NC(=O)CCC1(C)C	-2%	7%
Cc1ccc(NC(=O)Cn2c(=O)n(CC3CCC(C(=O)NC(C)C)CC3)c(=O)c3sccc32)cc1 (stereo unspecified)	-1%	-2%
Cc1ccccc1Cn1c2ccccc2c2cnn(CC(=O)NCCc3ccccc3)c(=O)c21	5%	12%
COc1cccc(C2CC(=O)Nc3c2c(=O)[nH]c2nc4ccccc4n32)c1 (stereo unspecified)	-1%	-4%
CCOC(=O)c1cccc(NC(=O)CCn2nc(C)c3c(C)n(-c4ccccc4)nc3c2=O)c1	-2%	-5%
SMILES	Cruzain Triton	Cruzain noTriton
COc1cc(/C=C(\C#N)c2nc3ccc(C)cc3[nH]2)c([N+](=O)[O-])cc1OC	-6%	?
COC(=O)c1c(NC(=O)c2c(OC)cccc2OC)sc2c1CCCC2	-3%	6%
CCCCCn1c(CNC(=O)c2ccc(F)cc2)nc2ccccc21	-18%	16%
COc1cc(C2C(C#N)=C(N)Oc3c2ccc2ccccc32)ccc1OCC(=O)Nc1ccccc1C (stereo unspecified)	1%	13µM*
O=C(CNC(=O)C1CCCCC1)Nc1ccccc1Cl	-2%	4%
O=C(CCN1CCCCC1)c1csc2ccccc12	-23%	2.5µM*
O=S(=O)(c1ccc2nc(Nc3ccc(F)cc3)ccc2c1)N1CCCC1	1%	-4%
Cc1ccc(S(=O)(=O)N2CCCc3cc(NS(=O)(=O)c4cccc(Cl)c4)ccc32)cc1	-2%	25µM*
COc1ccc(NS(=O)(=O)c2ccc(NC(=S)NC(=O)c3ccc(Br)cc3)cc2)nn1	-7%	2%
Oc1ccccc1/C=N/Nc1ccnc(SCc2ccccc2)n1	-6%	20µM*
O=C(CNC(=O)/C(=C/c1ccccc1)NC(=O)c1ccc(Br)cc1)OCc1ccccc1	?	-20%
CCOC(=O)c1c(NC(=O)COc2ccccc2Br)sc2c1CCCCC2	-6%	2%
Cc1ccc2[nH]c3c(=O)n(CCC4=CCCCC4)cnc3c2c1	0%	-20%
Cc1cc(C(=O)COC(=O)CC2Sc3ccccc3NC2=O)c(C)n1-c1ccc2c(c1)OCO2 (stereo unspecified)	-1%	25µM*
CNc1oc(-c2ccccc2)nc1C#N	-9%	30%
Clc1ccc(N/N=C/c2cccnc2)cc1	-10%	10%
Oc1ccc(C=Nc2ccc3ncccc3c2)c(O)c1	-9%	16µM*
O=C(NCCNC(=O)c1ccco1)c1cccc(F)c1	0%	2%
CC(C)c1ccc(CN(Cc2ccco2)c2cnc(S(C)(=O)=O)nc2C(=O)Nc2ccccc2)cc1	-4%	?
NC(=O)C1(N2CCCCC2)CCN(C(=O)Nc2ccc(F)cc2F)CC1	-1%	?
COc1ccc2[nH]c3c(NCc4ccco4)ncnc3c2c1	18µM*	?
CNC(=O)[C@H](C)[C@H]1C[C@]1(C)[C@H](NC(=O)OCc1ccccc1)c1ccccc1	-5%	3%
Cc1ccccc1NC(=O)C1CCN(S(=O)(=O)c2cccc3nonc23)CC1	-3%	-17%
COc1ccc(C2=CC(c3ccccc3Cl)n3nc(-c4ccc(C)cc4)nc3N2)cc1 (stereo unspecified)	-5%	3.2µM*
CCCSc1nc(SCC(=O)NCc2ccccc2)c2c3c(sc2n1)COC(C)(C)C3	9%	-4%
SMILES	Cruzain Triton	Cruzain noTriton
COc1ccc(-n2nc(C(=O)c3cccs3)cc(-c3nc4ccccc4[nH]3)c2=N)cc1	-12%	3%
Cc1ccc(S(=O)(=O)c2cc3c(=O)n4ccccc4nc3n(CC3CCCO3)c2=N)cc1C (stereo unspecified)	32µM*	-28%
COc1ccccc1C(=O)Nc1nnc(S(=O)(=O)N(C)c2ccc(Cl)cc2)s1	-1%	?
COc1cccc(NC(=O)C2C3CCC4C(CCC32)C4(Cl)Cl)c1 (stereo unspecified)	-7%	10%
O=C(NCc1cn2ccsc2n1)c1cccs1	-2%	7%
CCC(CC)c1nnc(NC(=O)c2cccc(S(=O)(=O)N3CCc4ccccc43)c2)s1	-2%	?
Cc1ccc(-n2ncc3c(=O)n(CC(=O)Nc4cccc(Cl)c4)cnc32)cc1C	-7%	16µM*
Cc1cc(C(=O)Cn2nc(C(=O)O)c3ccccc3c2=O)c(C)n1-c1ccccc1	-9%	25µM*
O=[N+]([O-])c1ccccc1N/N=C/c1c[nH]c2ccccc12	-5%	2%
COc1ccccc1C(=O)NC(=Nc1nc2ccccc2o1)NC(=O)c1ccccc1OC	4%	?
Cc1ccc(Cl)cc1N1CCN(C(=O)c2cn(C)c3ccc(S(=O)(=O)N4CCCC4)cc3c2=O)CC1	-5%	23%
